Here are results for 21 compounds from PubChem BioAssay (NCATS).

Inconclusive results are not listed. Values without a mark were called inactive. Activity calls are given as the source filed them. Calls come from the whole dose curve; as a rule, active = well fitted curve in the direction sought with a large enough effect; inconclusive = small, poorly fitted or top-dose-only effect, or another doubt; inactive = no such curve, though single readings can be large; an effect the other way counts as inactive or inconclusive.

Assay [1] in a line: Quantitative highthroughput screen to assess conditional lethalithy of SEM cells grown in Human Plasma-Like Medium with dialyzed fetal bovine serum (HPLM+ds) (AID 1963882). For viability: series mostly up to about 46 µM. Note: nearly all actives have a fitted effect of over 35% in size. Note: potency is the fitted concentration of half-maximal effect. In outline:
(§1)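 Each medium arm—HPLM with 10% dialyzed FBS, or RPMI1640 with 5 mM glucose and 10% untreated or dialyzed FBS—was screened against an 11-point, 3-fold compound titration for 48 h at 37 °C, with CellTiter-Glo luminescence as endpoint.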

Assay [2] in a line: Quantitative highthroughput screen to assess conditional lethalithy of SEM cells grown in RPMI1640 with unreated serum (RPMI+s) (AID 1963883).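 For viability: 100% = DMSO wells and 0% = empty wells without cells.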 Note: nearly all actives have a fitted effect of over 35% in size. Note: potency is the fitted concentration of half-maximal effect. In outline:
as §1

Assay [3] can be described thus: Quantitative highthroughput screen to assess conditional lethalithy of P12 Ichikawa cells grown in RPMI1640 with dialyzed fetal bovine serum (RPMI+ds) (AID 1963880).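 For viability: 100% = DMSO wells and 0% = empty wells on each plate.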 Note: nearly all actives have a fitted effect of over 35% in size. Note: potency is the fitted concentration of half-maximal effect. The settings on record: Potency: P12-Ichikawa viability. In outline: as §1
Assay [4] in a line: Quantitative highthroughput screen to assess conditional lethalithy of P12 Ichikawa cells grown in RPMI1640 with untreated serum (RPMI+s) (AID 1963881).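 For viability: series mostly up to about 46 µM; 100% = DMSO wells and 0% = empty wells without cells.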 Note: nearly all actives have a fitted effect of over 35% in size. Note: potency is the fitted concentration of half-maximal effect. Conditions: Potency: viability. In outline:
as §1

Assay [5] can be described thus: Quantitative highthroughput screen to assess conditional lethalithy of SEM cells grown in RPMI1640 with dialyzed fetal bovine serum (RPMI+ds) (AID 1963884).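 For viability: series mostly up to about 46 µM; 100% = DMSO control wells and 0% = empty wells without cells.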 Note: nearly all actives have a fitted effect of over 35% in size. Note: potency is the fitted concentration of half-maximal effect. In outline:
as §1

Assay [6] is described as follows: Cellular viability qHTS for adrenocortical cancer (ACC) cell line NCI-H295R (AID 1963990). Note: nearly all actives have a fitted effect of over 60% in size. Note: potency is the fitted concentration of half-maximal effect. In outline:
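CellTiter-Glo ATP luminescence, read 48 h after compound addition, measured viability of NCI-H295R adrenocortical cells grown serum-free with ITS. Final concentrations spanned up to 46 uM. Data normalized to DMSO and doxorubicin, fitted for IC50 and maximal response.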
(In general: In qHTS, concentration-response curves come from the screen itself.)

Assay [7] is described as follows: Quantitative highthroughput screen to assess conditional lethalithy of P12 Ichikawa cells grown in Human Plasma-Like Medium with dialyzed fetal bovine serum (HPLM+ds) (AID 1963879). For viability: series mostly up to about 46 µM. Note: nearly all actives have a fitted effect of over 35% in size. Note: potency is the fitted concentration of half-maximal effect. The settings on record: Potency: viability. In outline: as §1
The nature of assay [8]: Cellular viability qHTS for adrenocortical cancer (ACC) cell line SW-13 (AID 1963989).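 Note: cells grown in serum-free medium with ITS supplement; % is set by controls: 0 for no effect and ±100 for the full control effect; nearly all actives have a fitted effect of over 65% in size.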 Conditions: SW-13 ACC cells viability, CellTiter-Glo, 48 h; activity (max response): hits give low values. In outline: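 Viability was read as CellTiter-Glo luminescence after 48 h compound treatment (up to 46 uM final) of SW-13 cells grown serum-free; titration curves were fit with a four-parameter logistic model to give IC50 and efficacy.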

`COc1cc2nc(-c3cc(F)ccc3O)nc(N[C@@H]3CNC[C@@H]3C(C)(C)O)c2cc1OC`: the results for the Potency in assay [1] and in assay [2] were 332 nM (active) and 469 nM (active), respectively.
For the compound `CC[C@@]1([C@@H]2O[C@@H]([C@H]3O[C@@](O)(CO)[C@H](C)C[C@H]3C)C[C@H]2C)CC[C@H]([C@]2(C)CC[C@]3(C[C@H](O)[C@@H](C)[C@@H]([C@@H](C)[C@@H](OC)[C@H](C)C(=O)O)O3)O2)O1`, the Potency in assay [3] is 2290 nM (active); in assay [4], 1440 nM (active); in assay [1], 512 nM (active); in assay [2], 457 nM (active); in assay [5], 1150 nM (active); in assay [6], 715 nM (active).
For `C[C@@H](Oc1cc(-c2cnn(C3CCNCC3)c2)cnc1N)c1c(Cl)ccc(F)c1Cl`, the values for the Potency in assay [3], in assay [4] and in assay [2] were 18700 nM (active), 16600 nM (active) and 9350 nM (active), respectively.
`CNc1nc(-c2ccc3c(N)n[nH]c3c2)cc(N2C[C@@H](C(=O)NC3CCCCC3)CC[C@@H]2C)n1`: the Potency is 23500 nM (active) in assay [7]; 16600 nM (active) in assay [4]; 16600 nM (active) in assay [1]; 16600 nM (active) in assay [2]; 18700 nM (active) in assay [5].
As to `CC(C)(O)CNc1nc(Nc2ccnc(C(F)(F)F)c2)nc(-c2cccc(C(F)(F)F)n2)n1`, the Potency in assay [7] was 2950 nM (active); in assay [3], 2950 nM (active); in assay [4], 2950 nM (active); in assay [5], 3310 nM (active).
On to `CO[C@H]1C[C@@H]2CC[C@@H](C)[C@@](O)(O2)C(=O)C(=O)N2CCCC[C@@H]2C(=O)O[C@H]([C@H](C)C[C@@H]2CC[C@H](OCCO)[C@H](OC)C2)CC(=O)[C@H](C)C=C(C)[C@@H](O)[C@@H](OC)C(=O)[C@H](C)C[C@H](C)C=CC=CC=C1C`, for which the Potency in assay [1] was 590 nM (active).
For the compound `CC=C(C)C(=O)O[C@H]1C(C)=C[C@]23C(=O)[C@@H](C=C(CO)[C@@H](O)[C@]12O)[C@H]1[C@@H](C[C@H]3C)C1(C)C`, the Potency result in assay [7] was “inactive”. In addition, the Potency in assay [4] was 6.6 nM (active).
`COc1nccc(-c2c(-c3ccc(F)cc3)ncn2C2CCC(O)CC2)n1` (centres undefined): the Potency entry in assay [7], in assay [4] and in assay [6] was “inactive” throughout. Further, the Potency in assay [2] is 5260 nM (active). Further, the activity (max response) in assay [8] was -14%.
As to `COc1cc2c(cc1O)CCC1C2CC[C@@]2(C)C1CC[C@@H]2O` (some centres undefined), the Potency is 1870 nM (active) in assay [7] and 2640 nM (active) in assay [4].
Regarding `Cc1onc(-c2ccccc2)c1C(=O)N[C@@H]1C(=O)N2[C@@H](C(=O)O)C(C)(C)S[C@@H]12`, the figures for the Potency in assay [3] and in assay [4] were 1050 nM (active) and 1320 nM (active), respectively. The Potency entry in assay [1] and in assay [5] was “inactive” each time.
With `NC(=O)c1cnc(N[C@@H]2CCCC[C@@H]2N)nc1Nc1cccc(-n2nccn2)c1`, the Potency entry in assay [3] was “inactive”. Moreover, the values for the Potency in assay [1] and in assay [6] were 11700 nM (active) and 25100 nM (active), respectively.
On to `COc1cc([C@@H]2c3cc4c(cc3[C@@H](O[C@@H]3O[C@@H]5CO[C@@H](c6cccs6)O[C@@H]5[C@H](O)[C@@H]3O)[C@H]3COC(=O)[C@H]23)OCO4)cc(OC)c1O`, for which, in assay [4], the Potency is 743 nM (active).
On to `CC(=O)ON=C1C(c2c(O)[nH]c3cc(Br)ccc23)=Nc2ccccc21`, for which the Potency in assay [7] was 20900 nM (active); in assay [1], 1180 nM (active); in assay [5], 935 nM (active).
`CC[C@H](CC[C@@H](C)[C@H]1CC[C@H]2[C@@H]3CC=C4C[C@@H](O)CC[C@]4(C)[C@@H]3CC[C@]12C)C(C)C`: the Potency result in assay [3], in assay [4], in assay [2] and in assay [5] was “inactive” each time.
Take `CN(C)CCOc1ccc(C(=C(CCCl)c2ccccc2)c2ccccc2)cc1`: the Potency in assay [1] was 5900 nM (active); in assay [2] it was 3320 nM (active).
`O=c1[nH]c(=O)n([C@H]2C[C@@H](O)[C@@H](CO)O2)cc1C(F)(F)F`: the Potency in assay [7] was 1180 nM (active); in assay [4], 3720 nM (active); in assay [2], 9350 nM (active).
As for `COc1cc(C(=O)NS(=O)(=O)c2ccccc2C)ccc1Cc1cn(C)c2ccc(NC(=O)OC3CCCC3)cc12`, the Potency entry in assay [7] is “inactive”. Moreover, the Potency in assay [1] is 20900 nM (active); in assay [6] it was 28200 nM (active).
On to `O=C(O)C=Cc1ccc(O)c(O)c1`, for which the Potency in assay [3] was 26400 nM (active); in assay [2] it was 13200 nM (active); in assay [5], 14800 nM (active).
With `CO[C@@H]1[C@H](N(C)C(=O)c2ccccc2)C[C@H]2O[C@]1(C)n1c3ccccc3c3c4c(c5c6ccccc6n2c5c31)C(=O)NC4`, the Potency in assay [7] is 2640 nM (active); in assay [1] it was 662 nM (active); in assay [5] it was 743 nM (active).
With `CNC(=O)c1cccc(-c2ccc3c(N4CCOC[C@H]4C)nc(N4CCOC[C@H]4C)nc3n2)c1`, the Potency was 74.3 nM (active) in assay [7], 264 nM (active) in assay [1], 2640 nM (active) in assay [2] and 469 nM (active) in assay [5].
Consider `Cc1cc(N2CCOCC2)cc2[nH]c(-c3c(NC[C@@H](O)c4cccc(Cl)c4)cc[nH]c3=O)nc12`, for which the Potency result in assay [7] and in assay [3] was “inactive” throughout. Also, the Potency in assay [1] was 1480 nM (active); in assay [2], 1660 nM (active); in assay [5], 1870 nM (active); in assay [6], 5010 nM (active).
